# From PubChem BioAssay (NCATS)
# Inconclusive results are not listed. A call without a number means that no potency is given here. A number with no mark means an inactive call. Active and inactive are the calls of the source. Calls come from the whole dose curve. Bridge positions count the residues as written; N and C are the ends. Square brackets hold non-standard residues; d marks the D form. Peptide text beside a SMILES is read from it. hArg = N=C(N)NCCCC[C@H](N)C(=O)O; Mpa = O=C(O)CCS
# Key:
# [1] = Primary qHTS for inhibitors of SARS-S pseudo-typed particle cell entry (AID 1479145); details: SARS-S pseudotyped particle cell entry, luciferase reporter; series mostly up to 57.1 µM; note: nearly all actives have a fitted effect of over 45% in size; note: potency is the fitted concentration of half-maximal effect
# [2] = Primary qHTS for Huh7 cytotoxicity: counterscreen for inhibitors of MERS-S pseudotyped particle cell entry (AID 1479147); details: cell viability read-out; series mostly up to 57.1 µM
# [3] = Primary qHTS for inhibitors of MERS-S pseudo-typed particle cell entry (AID 1479149); details: MERS-S pseudotyped particle entry, luciferase; series mostly up to 57.1 µM; note: nearly all actives have a fitted effect of over 60% in size; note: potency is the fitted concentration of half-maximal effect
# [4] = Primary qHTS for Vero E6 cytotoxicity: counterscreen for inhibitors of SARS-S pseudo-typed particle cell entry (AID 1479150); details: cell viability; series mostly up to 57.1 µM; note: potency is the fitted concentration of half-maximal effect
Compound,Potency [1],Potency [2],Potency [3],Potency [4],outcome [1],"activity change, negative = cytotoxicity [2]",outcome [3],"activity change, negative = cytotoxicity [4]"
COc1ccc(CN(CCN(C)C)c2ncccn2)cc1,inactive,inactive,inactive,inactive,,,,
COC(=O)Nc1nc2ccc(Sc3ccccc3)cc2[nH]1,inactive,inactive,inactive,inactive,,,,
C=CCOc1ccccc1OCC(O)CNC(C)C (configuration not stated),inactive,inactive,inactive,inactive,,,,
CCOC(=O)C(C)(C)Oc1ccc(Cl)cc1,inactive,inactive,inactive,inactive,,,,
CN(C)C(=O)Oc1cccc([N+](C)(C)C)c1,inactive,inactive,inactive,inactive,,,,
CC(CNC1CCCCC1)OC(=O)c1ccccc1 (configuration not stated),inactive,inactive,inactive,inactive,,,,
O=C1OC2(c3ccccc31)c1cc(I)c(O)c(I)c1Oc1c2cc(I)c(O)c1I,inactive,inactive,inactive,inactive,,,,
FC(F)(F)C(Cl)Br (configuration not stated),inactive,inactive,inactive,inactive,,,,
CCCCC1(COC(=O)CCC(=O)O)C(=O)N(c2ccccc2)N(c2ccccc2)C1=O,inactive,inactive,inactive,inactive,,,,
Cc1ccc2c(Cl)cc(Cl)c(O)c2n1,inactive,inactive,inactive,inactive,,,,
CC(=O)N[C@H]1[C@H]([C@H](O)[C@H](O)CO)OC(C(=O)O)=C[C@@H]1N=C(N)N,inactive,inactive,inactive,inactive,,,,
Cc1c(C)c2c(c(C)c1OC(=O)CCC(=O)OCCO)CC[C@@](C)(CCC[C@H](C)CCC[C@H](C)CCCC(C)C)O2,inactive,inactive,inactive,inactive,,,,
O=C(NN1CCCC1)NS(=O)(=O)c1ccc(Cl)cc1,inactive,inactive,inactive,inactive,,,,
CCN(CC)CCNC(C(=O)OCCC(C)C)c1ccccc1 (configuration not stated),inactive,inactive,inactive,inactive,,,,
CCN(CC)C(=O)c1cccc(C)c1,inactive,inactive,inactive,inactive,,,,
Cc1c(F)cc2c(=O)c(C(=O)O)cn3c2c1CCC3C (configuration not stated),inactive,inactive,inactive,inactive,,,,
CCCOc1ccc2nc(NC(=O)OC)[nH]c2c1,inactive,inactive,inactive,inactive,,,,
O=C(O)C(=O)Nc1cccc(-c2nn[nH]n2)c1,inactive,inactive,inactive,inactive,,,,
NC(N)=NC(=O)c1nc(Cl)c(N)nc1N,inactive,inactive,inactive,inactive,,,,
CC(C(O)c1ccc(O)cc1)N1CCC(Cc2ccccc2)CC1 (configuration not stated),inactive,inactive,inactive,inactive,,,,
Nc1c(CC(=O)O)cccc1C(=O)c1ccc(Br)cc1,inactive,inactive,inactive,inactive,,,,
NCCc1ccc(O)c(O)c1,inactive,inactive,inactive,inactive,,,,
NC(=O)C1(N2CCCCC2)CCN(CCCC(=O)c2ccc(F)cc2)CC1,inactive,inactive,inactive,inactive,,,,
OC[C@H]1O[C@@H](O[C@@H]2[C@@H](CO)O[C@](O)(CO)[C@H]2O)[C@H](O)[C@@H](O)[C@H]1O,inactive,inactive,inactive,inactive,,,,
CC(=O)CCC(=O)O,inactive,inactive,inactive,inactive,,,,

Compound,Potency [1],Potency [2],Potency [3],Potency [4],outcome [1],"activity change, negative = cytotoxicity [2]",outcome [3],"activity change, negative = cytotoxicity [4]"
CO/N=C(/C(=O)N[C@@H]1C(=O)N2C(C(=O)O)=C(Cn3nnc(C)n3)CS[C@H]12)c1csc(N)n1,inactive,inactive,inactive,inactive,,,,
C=CCCCCCCCCC(=O)O,inactive,inactive,inactive,inactive,,,,
CC(C)C(=O)OCc1cccc(OC(=O)[C@@H]2N3C(=O)[C@@H](NC(=O)Cc4ccccc4)[C@H]3SC2(C)C)c1,inactive,inactive,inactive,inactive,,,,
CCCc1nc(C)c2c(=O)[nH]c(-c3cc(S(=O)(=O)N4CCN(CC)CC4)ccc3OCC)nn12,inactive,inactive,inactive,inactive,,,,
Cc1c(C(=O)NN2CCCCC2)nn(-c2ccc(Cl)cc2Cl)c1-c1ccc(Cl)cc1,inactive,inactive,inactive,inactive,,,,
NCCc1cnc[nH]1,inactive,inactive,inactive,inactive,,,,
CN(Cc1ccc(C(C)(C)C)cc1)Cc1cccc2ccccc12,inactive,inactive,inactive,inactive,,,,
C[N+]12CCC(CC1)C(OC(=O)C(O)(c1ccccc1)c1ccccc1)C2 (configuration not stated),inactive,inactive,inactive,inactive,,,,
CC[C@H](NC(C)C)[C@H](O)c1ccc(O)c2[nH]c(=O)ccc12,inactive,inactive,inactive,inactive,,,,
O=C(O)CCNC(=O)c1ccccc1,inactive,inactive,inactive,inactive,,,,
C[C@@H]1C[C@H]2[C@@H]3CCC4=CC(=O)C=C[C@]4(C)[C@@]3(Cl)[C@@H](O)C[C@]2(C)[C@@]1(OC(=O)c1ccco1)C(=O)CCl,inactive,inactive,inactive,inactive,,,,
Cc1ccc(Nc2c(F)cccc2Cl)c(CC(=O)O)c1,inactive,inactive,inactive,inactive,,,,
NC(=O)CC[C@@H](N)C(=O)O,inactive,inactive,inactive,inactive,,,,
COc1ccccc1N1CCN(CCCNc2cc(=O)n(C)c(=O)n2C)CC1,inactive,inactive,inactive,inactive,,,,
CC(C)(C)NCC(O)COc1cccc2c1CCC(=O)N2 (configuration not stated),inactive,inactive,inactive,inactive,,,,
CCCCC(=O)O[C@]1(C(=O)CO)CC[C@H]2[C@@H]3CCC4=CC(=O)CC[C@]4(C)[C@H]3[C@@H](O)C[C@@]21C,inactive,inactive,inactive,inactive,,,,
O=C(O)c1ccc(OCCCOc2ccc(C(=O)O)cc2)cc1,inactive,inactive,inactive,inactive,,,,
CCCNC(C)(C)COC(=O)c1ccccc1,inactive,inactive,inactive,inactive,,,,
CCn1cc(C(=O)O)c(=O)c2cc(F)c(N3CCNCC3)nc21,inactive,inactive,inactive,inactive,,,,
C[C@H](CCC(=O)O)[C@H]1CC[C@H]2[C@@H]3C(=O)C[C@@H]4CC(=O)CC[C@]4(C)[C@H]3CC(=O)[C@]12C,inactive,inactive,inactive,inactive,,,,
CC(=C(CCOC(=O)C(C)C)SSC(CCOC(=O)C(C)C)=C(C)N(C=O)Cc1cnc(C)nc1N)N(C=O)Cc1cnc(C)nc1N,inactive,inactive,inactive,inactive,,,,
Nc1ccc(C(=O)NCC(=O)O)cc1,inactive,inactive,inactive,inactive,,,,
C#C[C@]1(O)CC[C@H]2[C@@H]3CCc4cc(OC)ccc4[C@H]3CC[C@@]21C,inactive,inactive,inactive,inactive,,,,
NC(=O)CCCCC1CCSS1 (configuration not stated),inactive,inactive,inactive,inactive,,,,
Cc1cccc(N(C)C(=S)Oc2ccc3c(c2)CCC3)c1,inactive,inactive,inactive,inactive,,,,

Compound,Potency [1],Potency [2],Potency [3],Potency [4],outcome [1],"activity change, negative = cytotoxicity [2]",outcome [3],"activity change, negative = cytotoxicity [4]"
C[C@]12CC[C@@H]3c4ccc(O)cc4CC[C@H]3[C@@H]1CCC2=O,inactive,inactive,inactive,inactive,,,,
NS(=O)(=O)c1cc2c(cc1Cl)NC(CSCc1ccccc1)=NS2(=O)=O,inactive,inactive,inactive,inactive,,,,
Brc1c(NC2=NCCN2)ccc2nccnc12,inactive,inactive,inactive,inactive,,,,
CCCCOc1ccc(CC(=O)NO)cc1,inactive,inactive,inactive,inactive,,,,
c1ccc(CN(CC2=NCCN2)c2ccccc2)cc1,inactive,inactive,inactive,inactive,,,,
Oc1c(Cl)cc(Cl)c(Cl)c1Cc1c(O)c(Cl)cc(Cl)c1Cl,2.82 µM (active),inactive,3.55 µM (active),5.62 µM (active),,,,
O=c1[nH]cnc2c1ncn2[C@@H]1O[C@H](CO)[C@@H](O)[C@H]1O,inactive,inactive,inactive,inactive,,,,
CC(=O)OCC(=O)[C@@]12N=C(C)O[C@@H]1C[C@H]1[C@@H]3CCC4=CC(=O)C=C[C@]4(C)[C@H]3[C@@H](O)C[C@@]12C,inactive,inactive,inactive,inactive,,,,
O=C1C(c2[nH]c3ccccc3c2O)=Nc2ccccc21,inactive,inactive,inactive,inactive,,,,
C[C@H](N)[C@H](O)c1cccc(O)c1,inactive,inactive,inactive,inactive,,,,
Nc1c2c(nc3ccccc13)CCCC2,inactive,inactive,inactive,inactive,,,,
Cc1cc(=O)oc2cc(O)ccc12,inactive,inactive,inactive,inactive,,,,
Cc1nc(C2CCCCC2)c(-c2ccc(S(N)(=O)=O)c(F)c2)o1,inactive,inactive,inactive,inactive,,,,
CN1CCOC(c2ccccc2)c2ccccc2C1 (configuration not stated),inactive,inactive,inactive,inactive,,,,
OCC(CO)N[C@H]1C[C@](O)(CO)[C@@H](O)[C@H](O)[C@H]1O,inactive,inactive,inactive,inactive,,,,
N[C@@H](CSSC[C@H](N)C(=O)O)C(=O)O,,,,,inactive [at 0.573 µM],2.73% [at 0.573 µM],inactive [at 0.573 µM],4.84% [at 0.573 µM]
NS(=O)(=O)c1cc2c(cc1Cl)NC(C1CC3C=CC1C3)NS2(=O)=O (configuration not stated),inactive,inactive,inactive,inactive,,,,
CC1(C)[C@@H]2CC[C@@]1(C)C(=O)C2,inactive,inactive,inactive,inactive,,,,
NC(=O)[C@@H]1CSSCCC(=O)N[C@@H](CCCCN=C(N)N)C(=O)NCC(=O)N[C@@H](CC(=O)O)C(=O)N[C@@H](Cc2c[nH]c3ccccc23)C(=O)N2CCC[C@H]2C(=O)N1 ([Mpa][hArg]GDWPC-NH2; disulfide 1-7),inactive,inactive,inactive,inactive,,,,
CCOC(=O)[C@H](CCc1ccccc1)N[C@H]1CS[C@H](c2cccs2)CN(CC(=O)O)C1=O,inactive,inactive,inactive,inactive,,,,
CC(O)Cn1cnc2c1c(=O)n(C)c(=O)n2C (configuration not stated),inactive,inactive,inactive,inactive,,,,
C#CCN(C)Cc1ccccc1,inactive,inactive,inactive,inactive,,,,
O=[N+]([O-])c1nccn1CO[C@@H](CO)[C@H](O)CO,inactive,inactive,inactive,inactive,,,,
